Data as given in PMC8384837, “Expanding the binding specificity for RNA recognition by a PUF domain”.

Assays:
Assay in all cases: yeast three-hybrid, YBZ-1, SC-Leu-His + 0.5 mM 3-AT, 4 days
Conditions in all cases: tags: N-Gal4 AD-HA kept; label: inside an RPR1-promoter hybrid RNA with tandem MS2 sites; ssRNA
[1] = target: PUM1 PUF domain R5-RKM (Homo sapiens, UniProt Q14671 828-1176, C1007R;R1008K;Q1011M)
Method in brief: (§1)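 Pumilio-1 PUF domain libraries, randomized at the three base-contacting residues of each repeat, were co-expressed with matching RNA elements from a centromeric plasmid in strain YBZ-1, which carries a LexA–MS2 coat fusion and a HIS3 reporter. Transformants grew for four days on SC-Leu (input) or on SC-Leu-His + 0.5 mM 3-AT (selection), and the repeat regions were PCR-amplified and Illumina-sequenced. The interaction score is the log change in variant frequency from input to selection. That logarithm is base 2, with a pseudocount of 1 where a variant was absent.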

[2] = target: PUM1 PUF domain R4-YRM (Homo sapiens, UniProt Q14671 828-1176, N971Y;H972R;Q975M)
Method in brief: as §1

[3] = target: PUM1 PUF domain R8-FWR (Homo sapiens, UniProt Q14671 828-1176, N1122F;Y1123W;Q1126R)
Method in brief: as §1

[4] = target: PUM1 PUF domain R3-ARV (Homo sapiens, UniProt Q14671 828-1176, C935A;Q939V)
Method in brief: as §1

[5] = target: PUM1 PUF domain R5-AYM (Homo sapiens, UniProt Q14671 828-1176, C1007A;R1008Y;Q1011M)
Method in brief: as §1

[6] = target: PUM1 PUF domain R7-ECA (Homo sapiens, UniProt Q14671 828-1176, S1079E;N1080C;E1083A)
Method in brief: as §1

[7] = target: PUM1 PUF domain R2-VWP (Homo sapiens, UniProt Q14671 828-1176, N899V;Y900W;Q903P)
Method in brief: as §1

[8] = target: PUM1 PUF domain R1-NVR (Homo sapiens, UniProt Q14671 828-1176, S863N;R864V;Q867R)
Method in brief: as §1

Sequence of PUM1 PUF domain R7-ECA (Q14671 828-1176 S1079E/N1080C/E1083A): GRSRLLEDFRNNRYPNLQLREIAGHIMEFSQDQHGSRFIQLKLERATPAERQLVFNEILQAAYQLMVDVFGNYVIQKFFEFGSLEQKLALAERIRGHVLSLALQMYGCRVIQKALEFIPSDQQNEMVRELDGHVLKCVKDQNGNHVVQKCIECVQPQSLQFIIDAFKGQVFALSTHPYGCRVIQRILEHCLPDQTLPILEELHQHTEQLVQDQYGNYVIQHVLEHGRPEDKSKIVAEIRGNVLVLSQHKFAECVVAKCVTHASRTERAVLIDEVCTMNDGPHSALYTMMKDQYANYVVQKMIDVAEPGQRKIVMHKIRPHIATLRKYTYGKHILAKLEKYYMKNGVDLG
Sequence of PUM1 PUF domain R3-ARV (Q14671 828-1176 C935A/Q939V): as the sequence (Q14671 828-1176 S1079E/N1080C/E1083A) above, with C108A, Q112V, E252S, C253N, A256E counted along it
Sequence of PUM1 PUF domain R8-FWR (Q14671 828-1176 N1122F/Y1123W/Q1126R): as the sequence (Q14671 828-1176 S1079E/N1080C/E1083A) above, with E252S, C253N, A256E, N295F, Y296W, Q299R counted along it
Sequence of PUM1 PUF domain R1-NVR (Q14671 828-1176 S863N/R864V/Q867R): as the sequence (Q14671 828-1176 S1079E/N1080C/E1083A) above, with S36N, R37V, Q40R, E252S, C253N, A256E counted along it
Sequence of PUM1 PUF domain R4-YRM (Q14671 828-1176 N971Y/H972R/Q975M): as the sequence (Q14671 828-1176 S1079E/N1080C/E1083A) above, with N144Y, H145R, Q148M, E252S, C253N, A256E counted along it
Sequence of PUM1 PUF domain R5-RKM (Q14671 828-1176 C1007R/R1008K/Q1011M): as the sequence (Q14671 828-1176 S1079E/N1080C/E1083A) above, with C180R, R181K, Q184M, E252S, C253N, A256E counted along it
Sequence of PUM1 PUF domain R2-VWP (Q14671 828-1176 N899V/Y900W/Q903P): as the sequence (Q14671 828-1176 S1079E/N1080C/E1083A) above, with N72V, Y73W, Q76P, E252S, C253N, A256E counted along it
Sequence of PUM1 PUF domain R5-AYM (Q14671 828-1176 C1007A/R1008Y/Q1011M): as the sequence (Q14671 828-1176 S1079E/N1080C/E1083A) above, with C180A, R181Y, Q184M, E252S, C253N, A256E counted along it

## GGCUAGAACUAGUGGAUCCCCCGGCGCCCGGCGGCUCGAGCCCGGGUAAGUGUAAAUAGUCUGCAUGCCGCCGGGCGCCAUGCCUGCAGGUCGACUCUAGAAAACAUG
[1]
  binding signal: 2.32 log2 enrichment (interaction score)
[2]
  binding signal: 2.31 log2 enrichment (interaction score)
[3]
  binding signal: 3.71 log2 enrichment (interaction score)
[4]
  binding signal: 3.82 log2 enrichment (interaction score)

## GGCUAGAACUAGUGGAUCCCCCGGCGCCCGGCGGCUCGAGCCCGGGUAAGUGUCAAUAGUCUGCAUGCCGCCGGGCGCCAUGCCUGCAGGUCGACUCUAGAAAACAUG
[5]
  binding signal: 2.95 log2 enrichment (interaction score)

## GGCUAGAACUAGUGGAUCCCCCGGCGCCCGGCGGCUCGAGCCCGGGUAAGUUUAAAUAGUCUGCAUGCCGCCGGGCGCCAUGCCUGCAGGUCGACUCUAGAAAACAUG
[6]
  binding signal: 3.96 log2 enrichment (interaction score)

## GGCUAGAACUAGUGGAUCCCCCGGCGCCCGGCGGCUCGAGCCCGGGUAAGUCUAAAUAGUCUGCAUGCCGCCGGGCGCCAUGCCUGCAGGUCGACUCUAGAAAACAUG
[6]
  binding signal: 1.26 log2 enrichment (interaction score)

## GGCUAGAACUAGUGGAUCCCCCGGCGCCCGGCGGCUCGAGCCCGGGUAAGCGUAAAUAGUCUGCAUGCCGCCGGGCGCCAUGCCUGCAGGUCGACUCUAGAAAACAUG
[3]
  binding signal: 3.91 log2 enrichment (interaction score)

## GGCUAGAACUAGUGGAUCCCCCGGCGCCCGGCGGCUCGAGCCCGGGUAAGUGUAAUUAGUCUGCAUGCCGCCGGGCGCCAUGCCUGCAGGUCGACUCUAGAAAACAUG
[4]
  binding signal: 1.96 log2 enrichment (interaction score)

## GGCUAGAACUAGUGGAUCCCCCGGCGCCCGGCGGCUCGAGCCCGGGUAAGUGUAAAAAGUCUGCAUGCCGCCGGGCGCCAUGCCUGCAGGUCGACUCUAGAAAACAUG
[7]
  binding signal: 4.15 log2 enrichment (interaction score)

## GGCUAGAACUAGUGGAUCCCCCGGCGCCCGGCGGCUCGAGCCCGGGUAAGUGUAAAUCGUCUGCAUGCCGCCGGGCGCCAUGCCUGCAGGUCGACUCUAGAAAACAUG
[8]
  binding signal: 5.44 log2 enrichment (interaction score)

## GGCUAGAACUAGUGGAUCCCCCGGCGCCCGGCGGCUCGAGCCCGGGUAAGUGUAAAUUGUCUGCAUGCCGCCGGGCGCCAUGCCUGCAGGUCGACUCUAGAAAACAUG
[8]
  binding signal: 3.93 log2 enrichment (interaction score)
